Laboratory results as given in PubChem BioAssay (NCATS).
Results filed as inconclusive are left out. Entries that show only a call come without a potency. Calls of active or inactive are those of the source. Calls come from the whole dose curve; as a rule, active = well fitted curve in the direction sought with a large enough effect; inconclusive = small, poorly fitted or top-dose-only effect, or another doubt; inactive = no such curve, though single readings can be large; an effect the other way counts as inactive or inconclusive.

Legend:
[1] = qHTS of pediatric cancer cell lines to identify multiple opportunities for drug repurposing: Primary screen for SJ-GBM2 cells (AID 1347091); note: potency is the fitted concentration of half-maximal effect
Procedure, shortened: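 Eight- or eleven-point concentration series, 48 h treatment at 37 degrees C in growth media; readout CellTiter-Glo luminescence. Potency and efficacy were taken from the concentration-response curves.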

[2] = qHTS of pediatric cancer cell lines to identify multiple opportunities for drug repurposing: Primary screen for SK-N-MC cells (AID 1347093); note: potency is the fitted concentration of half-maximal effect
Procedure, shortened: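 Metabolically active cells were quantified by ATP-dependent luminescence (CellTiter-Glo, 15 min at room temperature) following 48 h treatment. Cells had been plated at 500-1,000 per well and settled for 5 h beforehand.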

[3] = qHTS of pediatric cancer cell lines to identify multiple opportunities for drug repurposing: Primary screen for BT-37 cells (AID 1347094); note: series mostly up to about 57 µM
Procedure, shortened: (§1)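 Plated cells (500-1,000 per well, growth media) were allowed to settle for 5 hours, treated with compound dilutions for 48 hours, then lysed with CellTiter-Glo for 15 min at room temperature before luminescence reading.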

[4] = qHTS of pediatric cancer cell lines to identify multiple opportunities for drug repurposing: Primary screen for NB-EBc1 cells (AID 1347095); note: potency is the fitted concentration of half-maximal effect
Procedure, shortened: as §1

[5] = qHTS of pediatric cancer cell lines to identify multiple opportunities for drug repurposing: Primary screen for U-2 OS cells (AID 1347096); note: nearly all actives have a fitted effect of over 50% in size
Procedure, shortened: (§2)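 Cells (500-1,000/well) in growth media were settled 5 h at 37 degrees C, then given compounds for 48 h. Viability was read as CellTiter-Glo luminescence. Primary runs used MIPE at 11 points (0.78 nM-46 µM) and NPC at 8 points (0.59 nM-46 µM); follow-ups used 11 points.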

[6] = qHTS of pediatric cancer cell lines to identify multiple opportunities for drug repurposing: Primary screen for Saos-2 cells (AID 1347097); note: nearly all actives have a fitted effect of over 40% in size
Procedure, shortened: as §1

[7] = qHTS of pediatric cancer cell lines to identify multiple opportunities for drug repurposing: Primary screen for SK-N-SH cells (AID 1347098); note: nearly all actives have a fitted effect of over 65% in size; note: potency is the fitted concentration of half-maximal effect
Procedure, shortened: (§3)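 Cells (500-1,000/well) rested 5 h, then received compounds for 48 h; metabolically active cells were measured by CellTiter-Glo luminescence. Final concentrations spanned up to 46 µM (MIPE, 11-point) or 0.59 nM-46 µM (NPC, 8-point) in primary screens, 11-point in follow-ups.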

[8] = qHTS of pediatric cancer cell lines to identify multiple opportunities for drug repurposing: Primary screen for NB1643 cells (AID 1347099); note: nearly all actives have a fitted effect of over 50% in size
Procedure, shortened: as §1

[9] = qHTS of pediatric cancer cell lines to identify multiple opportunities for drug repurposing: Primary screen for LAN-5 cells (AID 1347100)
Procedure, shortened: as §2

[10] = qHTS of pediatric cancer cell lines to identify multiple opportunities for drug repurposing: Primary screen for BT-12 cells (AID 1347101); note: nearly all actives have a fitted effect of over 25% in size; note: potency is the fitted concentration of half-maximal effect
Procedure, shortened: as §3

[11] = qHTS of pediatric cancer cell lines to identify multiple opportunities for drug repurposing: Primary screen for Rh18 cells (AID 1347102); note: nearly all actives have a fitted effect of over 65% in size
Procedure, shortened: as §2

[12] = qHTS of pediatric cancer cell lines to identify multiple opportunities for drug repurposing: Primary screen for OHS-50 cells (AID 1347103); note: nearly all actives have a fitted effect of over 40% in size; note: potency is the fitted concentration of half-maximal effect
Procedure, shortened: as §3

[13] = qHTS of pediatric cancer cell lines to identify multiple opportunities for drug repurposing: Primary screen for RD cells (AID 1347104); note: nearly all actives have a fitted effect of over 55% in size
Procedure, shortened: as §1

[14] = qHTS of pediatric cancer cell lines to identify multiple opportunities for drug repurposing: Primary screen for MG 63 (6-TG R) cells (AID 1347105); note: nearly all actives have a fitted effect of over 50% in size
Procedure, shortened: as §1

[15] = qHTS of pediatric cancer cell lines to identify multiple opportunities for drug repurposing: Primary screen for control Hh wild type fibroblast cells (AID 1347106);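 note: series mostly up to about 46 µM; a drop in luminescence marks cytotoxicity and a rise apparent proliferation; nearly all actives have a fitted effect of over 55% in size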
Procedure, shortened: as §2

[16] = qHTS of pediatric cancer cell lines to identify multiple opportunities for drug repurposing: Primary screen for Rh30 cells (AID 1347107); note: series mostly up to about 46 µM; nearly all actives have a fitted effect of over 75% in size
Procedure, shortened: as §2

[17] = qHTS of pediatric cancer cell lines to identify multiple opportunities for drug repurposing: Primary screen for Rh41 cells (AID 1347108);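 note: series mostly up to about 46 µM; luminescence drop marks cytotoxic hits; nearly all actives have a fitted effect of over 70% in size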
Procedure, shortened: as §1

[18] = qHTS of pediatric cancer cell lines to identify multiple opportunities for drug repurposing: Confirmatory screen for NB1643 cells (AID 1347109); note: nearly all actives have a fitted effect of over 45% in size
Procedure, shortened: as §2

| SMILES | Potency [1] | Potency [2] | Potency [3] | Potency [4] | Potency [5] | Potency [6] | Potency [7] | Potency [8] | Potency [9] | Potency [10] | Potency [11] | Potency [12] | Potency [13] | Potency [14] | Potency [15] | Potency [16] | Potency [17] | Potency [18] |
| --- | --- | --- | --- | --- | --- | --- | --- | --- | --- | --- | --- | --- | --- | --- | --- | --- | --- | --- |
| Nc1ccc(S(=O)(=O)Nc2ccnn2-c2ccccc2)cc1 | inactive | inactive | inactive | inactive | inactive | inactive | inactive | inactive | inactive | inactive | inactive | inactive | inactive | inactive | inactive | inactive | inactive |  |
| COc1cccc2cc(-c3nc(C4CCC(C(=O)O)CC4)n4ncnc(N)c34)[nH]c12 (configuration not stated) | 935 nM (active) | 23.5 nM (active) |  | 1660 nM (active) |  |  |  | inactive | inactive | 344 nM (active) |  | 109 nM (active) |  |  |  | inactive |  | inactive |
| COc1ccc([C@@H]2CC(=O)c3c(O)cc(O[C@@H]4O[C@H](CO[C@@H]5O[C@@H](C)[C@H](O)[C@@H](O)[C@@H]5O)[C@@H](O)[C@H](O)[C@@H]4O)cc3O2)cc1O | inactive | 16600 nM (active) | inactive | inactive | inactive | inactive | inactive | inactive | inactive | inactive | inactive | inactive | inactive | inactive | inactive | inactive | inactive |  |
| CC(C)(C)OC(=O)CN(Cc1ccc(Cl)cc1)Cc1ccc([N+](=O)[O-])s1 | inactive | 20900 nM (active) | inactive |  | inactive |  | inactive |  | inactive |  | inactive |  |  | inactive | inactive | inactive |  |  |
| Clc1ccc(Nc2nnc(Cc3ccncc3)c3ccccc23)cc1 | inactive | 2350 nM (active) |  | inactive | inactive | inactive | 21700 nM (active) | inactive | inactive |  |  | 19500 nM (active) | inactive |  | inactive | inactive | inactive |  |
| NC(=O)c1ccc(-c2nc(-c3ccc4c(c3)OCCO4)c(-c3ccccn3)[nH]2)cc1 | inactive | inactive |  |  | inactive | inactive |  | inactive | inactive | inactive | inactive |  | inactive | inactive | inactive | inactive |  |  |
| Cc1oncc1C(=O)Nc1ccc(C(F)(F)F)cc1 | inactive | 6680 nM (active) | inactive |  | inactive | inactive |  | inactive | inactive |  | inactive |  | inactive | inactive | inactive | inactive | inactive | inactive |
